Screen size: about 5,500 compounds; about 2,000 (36%) were called active. Another 18% or so got no clear call; they are omitted. No stated cut-off is given here; in the data, active means normalized growth mostly below about 0.91 (no sharp cut-off); inconclusive means no clear call, values can overlap the other calls; inactive means mostly above about 0.92. The list shows a part of the results.
Assay: chemical genetic growth profiling, strain panel (AID 1159580);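 further: tested at 20 µM; growth read once vehicle control cultures reached saturation at 30 °C; 1 = growth at the plate median or of vehicle wells; lower values mean less growth of the strain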
Settings: S. cerevisiae deletion strains, growth OD
[1] = locus YBL105C, strain PKC1, hits give low values
[2] = locus YBR135W, strain CKS1, hits give low values
[3] = locus YBR136W, strain MEC1, hits give low values
[4] = locus YBR160W, strain CDC28, hits give low values
[5] = locus YDL017W, strain CDC7, hits give low values
[6] = locus YDL028C, strain MPS1, hits give low values
[7] = locus YDL108W, strain KIN28, hits give low values
[8] = locus YDL214C, strain PRR2, hits give low values
[9] = locus YDR052C, strain DBF4, hits give low values
[10] = locus YDR226W, strain ADK1, hits give low values
[11] = locus YDR477W, strain SNF1, hits give low values
[12] = locus YER123W, strain YCK3, hits give low values
[13] = locus YER133W, strain GLC7, hits give low values
[14] = locus YFR003C, strain YPI1, hits give low values
[15] = locus YFR019W, strain FAB1, hits give low values
[16] = locus YFR028C, strain CDC14, hits give low values
[17] = locus YGR040W, strain KSS1, hits give low values
[18] = locus YGR052W, strain FMP48, hits give low values
[19] = locus YGR092W, strain DBF2, hits give low values
[20] = locus YHR030C, strain SLT2, hits give low values
[21] = locus YHR079C, strain IRE1, hits give low values
[22] = locus YHR082C, strain KSP1, hits give low values
[23] = locus YHR205W, strain SCH9, hits give low values
[24] = locus YIL147C, strain SLN1, hits give low values
[25] = locus YJL095W, strain BCK1, hits give low values
[26] = locus YJL128C, strain PBS2, hits give low values
[27] = locus YJL157C, strain FAR1, hits give low values
[28] = locus YJR016C, strain ILV3, hits give low values
[29] = locus YJR066W, strain TOR1 (second series), hits give low values
[30] = locus YJR066W, strain TOR1, hits give low values
[31] = locus YKL048C, strain ELM1, hits give low values
[32] = locus YKL067W, strain YNK1, hits give low values
[33] = locus YKL101W, strain HSL1, hits give low values
[34] = locus YKL203C, strain TOR2, hits give low values
[35] = locus YLR113W, strain HOG1, hits give low values
[36] = locus YLR133W, strain CKI1, hits give low values
[37] = locus YLR403W, strain SFP1, hits give low values
[38] = locus YML070W, strain DAK1, hits give low values
[39] = locus YMR205C, strain PFK2 (second series), hits give low values
[40] = locus YNL006W, strain LST8, hits give low values
[41] = locus YNL020C, strain ARK1, hits give low values
[42] = locus YNL183C, strain NPR1, hits give low values
[43] = locus YNL307C, strain MCK1 (second series), hits give low values
[44] = locus YOL136C, strain PFK27, hits give low values
[45] = locus YOR061W, strain CKA2, hits give low values
[46] = locus YOR119C, strain RIO1, hits give low values
[47] = locus YOR231W, strain MKK1, hits give low values
[48] = locus YPL031C, strain PHO85, hits give low values
[49] = locus YPL153C, strain RAD53, hits give low values
[50] = locus YPL209C, strain IPL1, hits give low values
[51] = locus YPL256C, strain CLN2, hits give low values
[52] = locus YPR106W, strain ISR1, hits give low values
[53] = locus YPR111W, strain DBF20, hits give low values

Measured: normalized growth

N/C(CCSc1ccc(Cl)cc1)=N/OC(=O)Nc1ccc(Cl)cc1
active: [8] 0.336 | [11] 0.273 | [12] 0.0987 | [13] 0.286 | [15] 0.108 | [17] 0.247 | [18] 0.118 | [19] 0.275 | [20] 0.104 | [21] 0.118 | [22] 0.114 | [23] 0.253 | [25] 0.111 | [27] 0.371 | [29] 0.0983 | [30] 0.114 | [31] 0.346 | [32] 0.377 | [33] 0.259 | [34] 0.14 | [35] 0.126 | [36] 0.377 | [37] 0.311 | [38] 0.103 | [39] 0.345 | [40] 0.697 | [41] 0.375 | [42] 0.122 | [43] 0.315 | [44] 0.125 | [45] 0.326 | [46] 0.133 | [47] 0.103 | [48] 0.142 | [49] 0.0978 | locus YPL204W, strain HRR25, hits give low values 0.105 | [51] 0.118
inactive: [1] 0.986 | [2] 0.984 | [3] 0.978 | [4] 0.978 | [5] 0.982 | [6] 0.986 | [7] 0.983 | [9] 0.982 | [10] 0.983 | [14] 0.981 | [16] 0.986 | [24] 0.986 | [26] 0.944 | [28] 0.981 | [50] 0.983 | [52] 0.976 | [53] 0.978

CC(C)c1ccc(COC(=O)Nc2ccc(CSc3ccc(Cl)cc3)o2)cc1
inactive: locus YAR019C, strain CDC15, hits give low values 0.99 | [1] 0.992 | [2] 0.983 | [3] 0.983 | [4] 0.989 | [5] 0.982 | [6] 0.985 | locus YDL101C, strain DUN1, hits give low values 0.992 | [7] 0.985 | locus YDL132W, strain cdc53, hits give low values 0.982 | [8] 0.934 | [9] 0.993 | locus YDR054C, strain cdc34, hits give low values 0.972 | [10] 0.981 | [11] 0.929 | [12] 0.91 | [13] 0.925 | locus YFL009W, strain cdc4, hits give low values 0.979 | locus YFL029C, strain CAK1, hits give low values 0.983 | [14] 0.983 | [15] 0.935 | [16] 0.988 | [17] 0.923 | [18] 0.952 | [19] 0.921 | [20] 0.871 | [21] 0.886 | [22] 0.963 | [23] 0.82 | [24] 0.983 | [25] 0.855 | [26] 0.954 | [27] 0.907 | [28] 0.98 | [29] 0.9 | [30] 1.01 | [31] 0.953 | [32] 0.938 | [33] 0.953 | locus YKL193C, strain SDS22, hits give low values 0.98 | [34] 0.976 | [35] 0.879 | [36] 0.928 | [37] 0.893 | [38] 0.912 | locus YMR001C, strain CDC5, hits give low values 0.983 | [39] 0.928 | locus YMR277W, strain FCP1, hits give low values 0.982 | [40] 0.988 | [41] 0.919 | locus YNL161W, strain CBK1, hits give low values 0.98 | [42] 0.995 | locus YNL207W, strain RIO2, hits give low values 0.982 | locus YNL222W, strain SSU72, hits give low values 0.987 | [43] 0.933 | locus YOL078W, strain AVO1, hits give low values 0.981 | [44] 0.92 | [45] 0.909 | [46] 0.983 | [47] 0.963 | locus YOR329C, strain SCD5, hits give low values 0.986 | [48] 0.902 | [49] 0.912 | [50] 0.988 | [51] 0.923 | locus YPR025C, strain CCL1, hits give low values 0.989 | [52] 0.983 | [53] 0.983 | strain NNK1, hits give low values 0.987 | strain TSCII, hits give low values 0.986

O=P(O)(O)C(Cl)(Cl)P(=O)(O)O
inactive: locus YAL013W, strain DEP1, hits give low values 1.01 | locus YAL040C, strain CLN3, hits give low values 0.972 | locus YCL061C, strain MRC1 (second series), hits give low values 0.995 | locus YDR363W, strain ESC2, hits give low values 1.04 | locus YER002W, strain NOP16, hits give low values 1.01 | locus YJR075W, strain HOC1, hits give low values 1.03 | locus YMR263W, strain SAP30, hits give low values 1 | locus YNL175C, strain NOP13, hits give low values 1 | locus YNL197C, strain WHI3, hits give low values 0.968 | locus YNL224C, strain SQS1, hits give low values 1.02 | locus YOR083W, strain WHI5 (second series), hits give low values 0.973 | locus YPL055C, strain LGE1, hits give low values 1.02

— PubChem BioAssay AID1159580 (chemical genetic matrix, 2015)
